Values joined by “and” are separate entries in the source; they are usually repeats but may differ in a detail not shown here. Equal values may be shown once. Active and inactive are the calls of the source. How the source made its calls: active means hit-call score of the fitted dose curve at least 0.9, where 1 is the maximum; inactive means score below 0.9.

Read-out in test [1]: Human Leukocyte Antigen - DR isotype (HLADR), HLA-DRA (gene 3122)
As to the kind of experiment: BSK_BE3C_HLADR: BioMAP Diversity Plus: BE3C Assay for Human Leukocyte Antigen - DR isotype (HLADR) Biomarker Activity (AID 2283032). The following applies: primary human bronchial epithelial cells; actives raise or lower the signal. In a few lines: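 Primary human bronchial epithelial cells (BE3C); 24 h chemical exposure; HLA-DR by ELISA; bidirectional curve fit vs DMSO baseline.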

Read-out in test [2]: Vascular cell adhesion molecule 1 (VCAM1), VCAM1 (gene 7412)
As to the kind of experiment: BSK_4H_VCAM1: BioMAP Diversity Plus: 4H Assay for Vascular cell adhesion molecule 1 (VCAM1) Biomarker Activity (AID 2283033).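 On outcome: cell-surface VCAM-1 protein measured by ELISA.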 Particulars: primary human endothelial cells (HUVEC); actives raise or lower the signal. The method, boiled down:
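HUVEC, 24 h post-dose; VCAM-1 by ELISA. Bidirectional curve fit vs DMSO baseline. Parallel SRB total-protein stain (0.1% SRB after 10% TCA fixation, 560 nm) for cytotoxicity.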

Read-out in test [3]: Interferon-gamma inducible Protein 10 (IP10), CXCL10 (gene 3627)
Put plainly: BSK_BE3C_IP10: BioMAP Diversity Plus: BE3C Assay for Interferon-gamma inducible Protein 10 (IP10) Biomarker Activity (AID 2283034). The following applies: primary human bronchial epithelial cells; actives raise or lower the signal. In a few lines:
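ELISA readout of IP-10 in BE3C system: primary human bronchial epithelial cells, 24 h post-dosing; bidirectional curve fit vs DMSO baseline.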

Read-out in test [4]: Monokine induced gamma interferon (MIG), CXCL9 (gene 4283)
Put plainly: BSK_BE3C_MIG: BioMAP Diversity Plus: BE3C Assay for Monokine induced gamma interferon (MIG) Biomarker Activity (AID 2283035).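 On outcome: MIG protein measured by ELISA in BE3C cultures after 24 h of dosing.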 Particulars: primary human bronchial epithelial cells; actives raise or lower the signal. In a few lines: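 Dose cells (human primary bronchial epithelial), incubate 24 h, quantify MIG by ELISA, then fit concentration–response in both directions relative to DMSO control.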

Read-out in test [5]: Transforming growth factor beta 1 (TGFb1), TGFB1 (gene 7040)
Put plainly: BSK_BE3C_TGFb1: BioMAP Diversity Plus: BE3C Assay for Transforming growth factor beta 1 (TGFb1) Biomarker Activity (AID 2283036;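 on outcome: TGF-b1 protein level measured by ELISA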). Particulars: primary human bronchial epithelial cells; actives raise or lower the signal. The method, boiled down:
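Read-out: ELISA for TGF-b1 in primary human bronchial epithelial cultures, 24 h post-dose. Bidirectional curve fitting vs DMSO control; gain or loss of signal both scored.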

Read-out in test [6]: Plasminogen activator inhibitor-1 (PAI1), SERPINE1 (gene 5054)
As to the kind of experiment: BSK_BE3C_PAI1: BioMAP Diversity Plus: BE3C Assay for Plasminogen activator inhibitor-1 (PAI1) Biomarker Activity (AID 2283037). Particulars: primary human bronchial epithelial cells; actives raise or lower the signal. The method, boiled down: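 ELISA read-out of PAI-1 from human bronchial epithelial primary cells, 24 h post-dosing; bidirectional curve fit vs DMSO baseline, gain or loss of signal scored.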

Read-out in test [7]: urokinase plasminogen activator (uPA), PLAU (gene 5328)
Put plainly: BSK_BE3C_uPA: BioMAP Diversity Plus: BE3C Assay for urokinase plasminogen activator (uPA) Biomarker Activity (AID 2283038).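 On outcome: uPA protein level quantified by ELISA in cell cultures; uPA read one day after compound addition.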 The following applies: primary human bronchial epithelial cells; actives raise or lower the signal. In a few lines: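 Bronchial epithelial cells (human, primary); chemical 24 h; uPA by ELISA; bidirectional fit vs DMSO. SRB (0.1%, after 10% TCA fixation, 560 nm) in parallel cultures for cytotoxicity.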

Read-out in test [8]: Interleukin-6 (IL6), IL6 (gene 3569)
Put plainly: BSK_CASM3C_IL6: BioMAP Diversity Plus: CASM3C Assay for Interleukin-6 (IL6) Biomarker Activity for (AID 2283040). Particulars: primary human coronary artery smooth muscle cells; actives raise or lower the signal.

Read-out in test [9]: Tissue plasminogen activator (tPA), PLAT (gene 5327)
As to the kind of experiment: BSK_BE3C_tPA: BioMAP Diversity Plus: BE3C Assay for Tissue plasminogen activator (tPA) Biomarker Activity (AID 2283041).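 On outcome: tPA level quantified by ELISA one day after compound addition.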 Particulars: primary human bronchial epithelial cells; actives raise or lower the signal. In a few lines: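 ELISA read-out of tPA on human primary bronchial epithelial cells, 24 h post-dosing; bidirectional fit vs DMSO negative control/baseline.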

Read-out in test [10]: Interleukin-8 (IL8), CXCL8 (gene 3576)
As to the kind of experiment: BSK_CASM3C_IL8: BioMAP Diversity Plus: CASM3C Assay for Interleukin-8 (IL8) Biomarker Activity (AID 2283042).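 Further: IL-8 protein level quantified by ELISA.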 Particulars: primary human coronary artery smooth muscle cells; actives raise or lower the signal.

Consider `CCCCC/C=C\C/C=C\CCCCCCCC(=O)OC`, for which the AC50 (as a rule, the midpoint of the concentration-response curve, whichever way the signal moves) in test [1] is 18.8 µM (active); in test [2], 36.2 µM (active); in [3] it was 24.9 µM (active); in test [4] it was 38.5 µM (active); in test [8], 20 µM (active). The result in [5], in [6], in test [7], in test [9] and in test [10] was inactive.
For the compound `Nc1ccc(N)c(Cl)c1`, the result in test [1], in [3], in test [4], in [7], in test [8] and in [9] was inactive. In addition, the outcome in [10] was inactive. The AC50 in test [2] is 20 µM (active) and 19.6 µM (active); in test [6], 3.32 µM (active) and 2.4 µM (active).
As for `C=CCOc1c(Br)cc(Br)cc1Br`, the AC50 in test [1] is 29 µM (active); in test [2], 31.5 µM (active); in test [3], 30.9 µM (active); in test [5], 6.57 µM (active); in test [6], 20 µM (active); in test [7], 20 µM (active). Also, the AC50 in test [8] was 27.5 µM (active); in test [9], 8.88 µM (active); in [10], 27.1 µM (active). For the same compound, the result in [4] was inactive.
`O=C1CCCN1CCO`: the outcome in test [1], in test [2], in [3], in test [4], in [6] and in test [7] was inactive. The outcome in test [8], in test [9] and in [10] was inactive.
Take `CO[Si](OC)(OC)c1ccccc1`: the result in test [1], in test [2], in [3], in test [4], in test [6] and in [7] was inactive. For the same compound, the outcome in test [8], in test [9] and in [10] was inactive.
Turning to `C#CC1(O)CC[C@H]2[C@@H]3CCC4=CCCC[C@@H]4[C@H]3CC[C@@]21C` (stereo partly drawn), the concentration at half-maximal activity (AC50) in [1] was 33.3 µM (active); in test [2] it was 15.1 µM (active); in test [3], 34.8 µM (active); in test [4], 36 µM (active); in [7], 20 µM (active); in test [8] it was 6.06 µM (active). The AC50 in test [10] is 32.8 µM (active). The outcome in [5], in test [6] and in [9] was inactive.
As to `C=CCOCC(O)CCl` (stereo not drawn), the result in [1], in [2], in test [3], in test [4], in [5] and in test [6] was inactive. Also, the result in test [7], in test [8], in test [9] and in [10] was inactive.
In the case of `S=C(NC1CCCCC1)NC1CCCCC1`, the outcome in test [1], in test [2], in test [3], in [4], in test [5] and in test [6] was inactive. Also, the outcome in test [7], in test [8], in test [9] and in test [10] was inactive.
As to `c1ccc2c(c1)ccc1cc3c(ccc4ccccc43)cc12`, the outcome in [1], in test [2], in test [3], in test [4], in [5] and in test [6] was inactive. Besides, the result in test [7], in [8], in test [9] and in [10] was inactive.
In the case of `CCCCC(CC)COCC1CO1` (stereo not drawn), the result in test [1], in test [2], in test [3], in test [4], in [6] and in test [7] was inactive. Also, the result in test [8], in test [9] and in test [10] was inactive.
With `C=C[Si](OC(C)=O)(OC(C)=O)OC(C)=O`, the result in [1], in test [2], in test [3], in test [4], in test [6] and in test [7] was inactive. Also, the result in test [8], in test [9] and in [10] was inactive.
Consider `c1ccc2c(c1)ccc1ncccc12`, for which the outcome in test [1], in [2], in test [3], in test [4], in test [5] and in [6] was inactive. Further, the outcome in test [7], in test [8], in test [9] and in [10] was inactive.
For `CCO[Si](C)(OCC)OCC`, the result in [1], in [2], in [3], in [4], in [6] and in [7] was inactive. Besides, the result in test [8], in [9] and in test [10] was inactive.
Turning to `O=C(Nc1ccccc1SSc1ccccc1NC(=O)c1ccccc1)c1ccccc1`, the result in test [1], in [4], in [5], in test [6], in test [7] and in test [8] was inactive. In addition, the outcome in test [9] and in [10] was inactive. For the same compound, the results for the AC50 in test [2] and in test [3] were 20 µM (active) and 1.03 µM (active), respectively.
With `C=CC=CC=CCCCCC`, the AC50 in test [1] and in [3] was 5 µM (active) throughout. The result in [2], in test [4], in [5], in [6], in test [7] and in test [8] was inactive. Besides, the result in test [9] and in test [10] was inactive.
Turning to `CCOc1nc(F)cc2nc(S(=O)(=O)Nc3c(Cl)cccc3C(=O)OC)nn12`, the outcome in test [1], in [2], in test [3], in [4], in test [5] and in [6] was inactive. Also, the outcome in test [7], in test [8], in test [9] and in test [10] was inactive.
With `O=c1c2ccccc2oc2ccccc12`, the result in [1], in test [2], in test [3], in test [4], in [5] and in test [6] was inactive. In addition, the result in [7], in test [8], in test [9] and in test [10] was inactive.
Consider `CCOC(=O)c1ccccc1C(=C1C=C(Br)C(=O)C(Br)=C1)c1cc(Br)c(O)c(Br)c1`, for which the AC50 in test [1] is 4.71 µM (active) and 4.54 µM (active); in [2], 20.6 µM (active) and 20.1 µM (active); in test [3], 3.73 µM (active) and 3.06 µM (active); in test [4], 5.86 µM (active) and 5.17 µM (active); in test [6], 2.48 µM (active); in test [7] it was 3.81 µM (active) and 4.21 µM (active). In test [9], the AC50 was 2.55 µM (active) and 2.71 µM (active). The result in test [8] and in test [10] was inactive.

Values taken from PubChem BioAssay (EPA / NIEHS).
